Screening results from PubChem.
In the library only some 2.4% were active in any assay of this set; here they are far more common.
FEN1 inh: inhibitors of human flap endonuclease 1. P39748. AID 588795. hit rate 0.35% among 390,000. Recombinant FEN1 flap cleavage, fluorescence, 15 min. Potency, µM (series often up to 114 µM), without a hit: top-dose activity change, negative = inhibition, hits mostly inhibitors; further: potency means the concentration at half of the fitted maximal effect; on the % scale 0 is the no-effect control and ±100 the full control effect; nearly all actives have a fitted effect of over 65% in size
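Read-out was taken twice, immediately and after 15 min, following addition of 50 nM substrate to 10 nM FEN1 that had sat with test compound for 15 min at room temperature. Curves came from a four-parameter Hill model.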
Pol eta inh-1: blocks human DNA polymerase eta activity | Q9Y253 | AID 588591 | hit rate 1.2% among 390,000 | Potency, µM (top dose mostly 114 µM), without a hit: at the highest dose activity change, negative = inhibition, usual class: inhibitors | recombinant Pol eta, fluorescent DNA replication assay; further: potency means the concentration at half of the fitted maximal effect; on the % scale 0 is the no-effect control and ±100 the full control effect
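Pol eta at 10 nM preincubated with compounds 15 min at room temperature; reaction started with fluorescent substrate (50 nM final) and read kinetically at 0 and 10 min.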
WRN inhibitor: inhibitors of human WRN helicase. WRN helicase unwinding, fluorescent forked duplex, kinetic. Potency, µM (series often up to 114 µM), without a hit: at the top dose activity change, negative = inhibition, actives largely listed as inhibitors. hit rate 0.46% among 360,000. AID 651768; further: potency means the concentration at half of the fitted maximal effect; on the % scale 0 is the no-effect control and ±100 the full control effect; nearly all actives have a fitted effect of over 55% in size
Target sequence (Q14191 whole entry, looked up): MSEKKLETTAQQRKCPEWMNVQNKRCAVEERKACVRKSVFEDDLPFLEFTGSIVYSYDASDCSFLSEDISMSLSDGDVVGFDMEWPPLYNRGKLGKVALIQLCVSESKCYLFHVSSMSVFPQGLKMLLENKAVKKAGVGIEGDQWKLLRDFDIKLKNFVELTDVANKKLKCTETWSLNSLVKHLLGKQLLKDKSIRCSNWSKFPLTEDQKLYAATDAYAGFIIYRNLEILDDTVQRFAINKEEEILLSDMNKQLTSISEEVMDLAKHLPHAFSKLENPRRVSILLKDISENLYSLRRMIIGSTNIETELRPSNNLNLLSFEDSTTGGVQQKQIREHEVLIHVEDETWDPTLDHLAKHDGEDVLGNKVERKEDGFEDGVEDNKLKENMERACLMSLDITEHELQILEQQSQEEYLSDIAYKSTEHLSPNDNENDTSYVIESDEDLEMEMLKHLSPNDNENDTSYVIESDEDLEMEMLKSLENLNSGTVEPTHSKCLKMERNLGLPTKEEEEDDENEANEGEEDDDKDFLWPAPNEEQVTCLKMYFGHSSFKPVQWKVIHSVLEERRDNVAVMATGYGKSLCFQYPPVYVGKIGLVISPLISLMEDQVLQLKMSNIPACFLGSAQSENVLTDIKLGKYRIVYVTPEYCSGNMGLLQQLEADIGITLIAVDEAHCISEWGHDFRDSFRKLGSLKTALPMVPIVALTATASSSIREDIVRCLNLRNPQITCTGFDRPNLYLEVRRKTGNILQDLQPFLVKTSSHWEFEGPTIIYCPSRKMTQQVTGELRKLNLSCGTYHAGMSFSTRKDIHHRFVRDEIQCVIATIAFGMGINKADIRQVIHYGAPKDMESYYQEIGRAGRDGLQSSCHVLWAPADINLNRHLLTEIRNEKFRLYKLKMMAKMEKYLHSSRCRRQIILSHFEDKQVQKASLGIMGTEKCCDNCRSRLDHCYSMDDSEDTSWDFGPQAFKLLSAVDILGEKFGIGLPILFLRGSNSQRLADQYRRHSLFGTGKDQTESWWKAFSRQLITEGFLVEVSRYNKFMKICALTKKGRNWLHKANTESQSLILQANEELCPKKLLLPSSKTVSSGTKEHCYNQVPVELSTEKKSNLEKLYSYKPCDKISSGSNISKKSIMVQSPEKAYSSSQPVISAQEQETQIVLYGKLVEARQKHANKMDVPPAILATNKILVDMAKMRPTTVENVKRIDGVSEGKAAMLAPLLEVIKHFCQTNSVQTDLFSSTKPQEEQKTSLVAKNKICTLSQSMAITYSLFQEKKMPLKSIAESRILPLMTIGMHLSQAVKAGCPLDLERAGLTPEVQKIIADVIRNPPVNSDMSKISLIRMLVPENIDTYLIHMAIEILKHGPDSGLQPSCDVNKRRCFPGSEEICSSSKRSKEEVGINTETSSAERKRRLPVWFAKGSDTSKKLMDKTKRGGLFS
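WRN at 20 nM final preincubated with compound 15 min at room temperature; reaction started with 100 nM fluorophore/quencher forked duplex oligonucleotide and 2 mM ATP final. Unwinding followed kinetically by red fluorescence (ex 525, em 598 nm).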
Pol beta inh: inhibitors of human DNA polymerase beta. P06746. Pol beta primer extension/strand displacement, fluorescence kinetic. Potency, µM (highest dose often 114 µM), without a hit: top-dose activity change, negative = inhibition, hits mostly inhibitors. hit rate 1.3% among 340,000; further: potency means the concentration at half of the fitted maximal effect; on the % scale 0 is the no-effect control and ±100 the full control effect
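Values derive from four-parameter Hill fits of normalized kinetic data: reads at 0 and 10 min following addition of 50 nM substrate to 10 nM Pol beta preincubated 15 min with compound.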
Pol kappa inh-1: inhibitors of human DNA polymerase kappa; Q9UBT6; purified Pol kappa, fluorescent DNA synthesis assay, 10 min; Potency, µM (series often up to 107 µM), for inactives: at the highest dose activity, negative = inhibition, hits mostly inhibitors; hit rate 0.53% among 400,000; AID 588579; further: potency means the concentration at half of the fitted maximal effect; on the % scale 0 is the no-effect control and ±100 the full control effect
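First, compounds were pin-transferred onto 10 nM Pol kappa. After 15 min at room temperature, substrate was added to 50 nM final. Fluorescence was then measured kinetically at 0 and 10 min.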
Pol iota inh: blocks human DNA polymerase iota activity | Q9UNA4 | Pol iota fluorescent replication assay, 10 min | Potency, µM (top dose mostly 115 µM), inactives show top-dose activity, negative = inhibition, actives largely listed as inhibitors | AID 588590 | hit rate 1% among 390,000; further: potency means the concentration at half of the fitted maximal effect
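Fluorescent replication assay read twice, at 0 min and 10 min after adding 50 nM (final) substrate. Enzyme (10 nM) and compounds were first incubated 15 min at room temperature; enzyme-free buffer wells were negative controls.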
GALK inh confirm: confirmation of human galactokinase (GALK) inhibitors; AID 2015; Potency, µM (titrated, usually from 115 µM), for the others: at the highest dose activity, negative = inhibition, hits mostly inhibitors; hit rate 70% among 150; shares compounds with Pol eta inh-1; purified GALK, Kinase-Glo ATP depletion luminescence
GALK redox cs: generates H2O2 by redox cycling, flagging GALK artifacts | shares compounds with Pol eta inh-1 | Phenol red-HRP H2O2 redox cycling, absorbance 600 nm | Potency, µM (top dose mostly 115 µM), for inactives: at the highest dose activity change, negative = H2O2 signal, actives largely listed as inhibitors | hit rate 40% among 150 | AID 2035
HEK293 viability: HEK-293 cytotoxicity, GALK inhibitor secondary | shares compounds with Pol eta inh-1 | HEK-293 viability, ATP luminescence (CellTiter-Glo), 24/48 h | Potency, µM (titrated, usually from 46.1 µM), inactives show at the highest dose activity change, negative = cytotoxicity, most hits filed as inhibitors | hit rate 10% among 170; further: potency means the concentration at half of the fitted maximal effect; on the % scale 0 is the no-effect control and ±100 the full control effect
Pol kappa inh-2: confirmation of human DNA polymerase kappa inhibitors; shares compounds with Pol eta inh-1; hit rate 76% among 920; Potency, µM, actives largely listed as inhibitors; purified Pol-kappa, fluorescent strand-displacement substrate; AID 720501; further: potency means the concentration at half of the fitted maximal effect
Pol eta inh-2: confirmation of human DNA polymerase eta inhibitors; shares compounds with Pol eta inh-1; Pol eta primer extension, TAMRA/BHQ fluorescence, 10 min; Potency, µM, actives largely listed as inhibitors; hit rate 64% among 2,600; AID 720502; further: potency means the concentration at half of the fitted maximal effect
An asterisk follows results filed as active; u = inconclusive; x = no result shown; [ ] = dose if it differs, or a comment. The call rests on the fitted dose curve; in most records, active means well fitted curve in the direction sought with a large enough effect; inconclusive means small, poorly fitted or top-dose-only effect, or another doubt; inactive means no such curve, though single readings can be large; an effect the other way counts as inactive or inconclusive.

SMILES	FEN1 inh	Pol eta inh-1	WRN inhibitor	Pol beta inh	Pol kappa inh-1	Pol iota inh	Pol eta inh-2	others
CC1=C(C(=O)OCc2ccccc2)N2C(=O)[C@@H](NC(=O)OCc3ccccc3)[C@H]2SC1	-20%	x	x	x	-14%	-1%	x
COc1ccc(-c2c(C(F)(F)F)[nH]n3c(=O)cc(-c4ccccc4)nc23)cc1	-31%	89µM*	-8%	12%	-4%	-12%	u
CC1CCCC(NC(=O)COC(=O)c2ccccc2[N+](=O)[O-])C1C (centres undefined)	-2%	1%	-30%	-2%	-12%	61%	x
CCc1ccc(N(CC)C(=O)Cn2c(=O)oc3ccccc32)cc1	18%	-2%	x	17%	-6%	14%	x
O=C(O)C1CCNCC1	x	0%[57.1 µM]	x	0%[57.1 µM]	4%[60.1 µM]	-7%[58.9 µM]	x
Cc1c2ccccc2cc[n+]1CCCS(=O)(=O)[O-]	7%	-15%	-7%	-1%	6%	64%	x
O=C(c1ccco1)N1CCN(c2ncccn2)CC1	-2%	-11%	7%	20%	2%	-10%	x
Cc1c(C(=O)O)cccc1-c1ccc(/C=N/n2cnnc2)o1	-14%	20µM*	-6%[11.6 µM]	25µM*	89µM*	35µM*	48*	Pol kappa inh-2=15*
Cc1ccn2cc(CC(=O)O)nc2c1	6%	14µM*	-9%	13µM*	u	u	67*
CC(C)Sc1ncc(Cl)c(C(=O)N(Cc2ccc(N(C)C)cc2)C2CCS(=O)(=O)C2)n1 (centres undefined)	-16%	79µM*	x	u	-22%	u	u	Pol kappa inh-2=u
Nc1c(/C=C2\C=Nc3ccccc32)c(=O)nc2sc(CC(=O)N3CCOCC3)nn12	19%	-15%	-12%	2%	-3%	4%	x
COc1ccc(/C=N/NC(=O)Cc2ccc(Cl)cc2)cc1OC	8%	-8%	-23%[57.1 µM]	-5%	3%	68%	x
O=C(O)c1cc(S(=O)(=O)N2CCN(S(=O)(=O)c3ccc4ccccc4c3)CC2)ccc1Br	-10%	18µM*	-11%[11.6 µM]	x	-36%	u	48*	Pol kappa inh-2=17*
O=Cc1cn(CCC(=O)O)nc1-c1cc2ccccc2o1	-2%	20µM*	-16%[57.1 µM]	18µM*	u	u	u	Pol kappa inh-2=21*
Cc1ccc([N+](=O)[O-])cc1S(=O)(=O)Nc1ccc(C(=O)N2CCN(C(=O)c3ccco3)CC2)cc1	-15%	22µM*	-5%[11.6 µM]	x	u	u	u
O=C(NCCCN1CCN(c2ccc(F)cc2)CC1)c1cc2c(Cl)nc3ccccc3c2s1	-7%	-13%	x	8%	-11%	24%	x
COc1ccc(CCNC(=O)CSc2nc3nc(C)c(Cc4ccc(C)cc4)c(C)n3n2)cc1OC	-11%	-16%	x	28%	-5%[60.1 µM]	5%	x
Cc1ccc(NC(=O)/C(C#N)=C/c2ccc(C)o2)cc1	2%	x	x	-6%	-10%	-2%	x
O=C(O)c1cc(-c2ccco2)nc2cc3ccccc3cc12	-19%	20µM*	u	11µM*	79µM*	u	76*
N#Cc1ccsc1NC(=O)COC(=O)CCS(=O)(=O)c1ccccc1	-2%	32µM*	-13%[11.6 µM]	x	u	u	u
Cc1cc(C)c(NC(=O)Cn2c(=O)n(-c3ccc(F)cc3)c(=O)c3c(C)c(C(=O)N(C)C)sc32)c(C)c1	18%	-9%	x	2%	-6%[60.1 µM]	9%	x
CC1(C)CC(=O)C2=C(C1)NC(Nc1nc3ccccc3o1)=NC2c1ccccc1Cl (centres undefined)	-7%	x	x	x	5%	24%	x	HEK293 viability=-9%
COc1cc(C(=O)N/N=C/c2cc([N+](=O)[O-])cs2)cc(OC)c1OC	-10%	-13%	-5%	0%	-1%	-2%	x
CCN(CCCCN1C(=O)c2ccccc2C1=O)c1ccc2c(c1)C(=O)N(C)C2=O	-23%	50µM*	u	-20%	u	16µM*	u
CN1C(=O)CC(c2ccccc2)CC1=O	-10%	-3%	-4%	x	-2%	-42%	x
SMILES	FEN1 inh	Pol eta inh-1	WRN inhibitor	Pol beta inh	Pol kappa inh-1	Pol iota inh	Pol eta inh-2	others
O=C1C=CC(=O)N1c1cccc2cccnc12	-5%	28µM*	u	x	89µM*	u	76*	Pol kappa inh-2=u
COc1ccc(-c2nc3nc(C)cc(Nc4cccc(C(F)(F)F)c4)n3n2)cc1	18%	u	x	u	-7%	-17%	x	Pol kappa inh-2=19*
Nc1cc2c(cc1[N+](=O)[O-])OCO2	-31%	45µM*	-21%[57.1 µM]	28µM*	u	u	u
Cc1cccc(N2CCN(c3nc4ccccc4c4nc(-c5ccccc5)nn34)CC2)c1C	-2%	-15%	x	0%	-4%	22%	x
CCCN(CCC)c1ccc(/C=C/c2ccnc3ccccc23)cc1	-1%	x	x	x	-1%	24%	x
O=C(Cc1ccc(S(=O)(=O)N2CCOCC2)s1)NCC1CCCCC1	3%	u	-12%	u	-29%	-17%	x
O=c1c2ccccc2nc2sc(Nc3ccc4c(c3)CCC4)nn12	x	x	x	x	x	x	x	Pol kappa inh-2=38*
